The source of these data is PubChem BioAssay AID2567 (National Center for Advancing Translational Sciences (NCATS), 2010).

Inconclusive results are not listed. Entries that show only a call come without a potency. Activity calls are given as the source filed them. The call rests on the fitted dose curve; in most records, active means well fitted antagonist curve with a large enough effect in the main read-out, with a control signal flat; inconclusive means small, poorly fitted or top-dose-only effect; inactive means no such curve, though single readings can be large or run the other way.

In this experiment the target is Neuropeptide S receptor (Homo sapiens) (UniProt Q6W5P4). The experiment can be described thus: Confirmation Concentration-Response Assay for Antagonists of the Neuropeptide S Receptor: Calcium Signal Transduction, SAR for Probe. The settings on record: CHO-NPSR cells, NPS-induced calcium fluorescence, FDSS; series mostly up to 19.3 µM. An outline of the steps:
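CHO cells stably expressing human NPSR, loaded with calcium dye; compounds added, then stimulated with NPS (60 nM in stimulation reagent). Fluorescence (Ex 480, Em 520–560 nm) recorded kinetically on FDSS; AC50 from Hill fit.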

Chain of Neuropeptide S receptor (Homo sapiens) (Q6W5P4 whole entry, looked up): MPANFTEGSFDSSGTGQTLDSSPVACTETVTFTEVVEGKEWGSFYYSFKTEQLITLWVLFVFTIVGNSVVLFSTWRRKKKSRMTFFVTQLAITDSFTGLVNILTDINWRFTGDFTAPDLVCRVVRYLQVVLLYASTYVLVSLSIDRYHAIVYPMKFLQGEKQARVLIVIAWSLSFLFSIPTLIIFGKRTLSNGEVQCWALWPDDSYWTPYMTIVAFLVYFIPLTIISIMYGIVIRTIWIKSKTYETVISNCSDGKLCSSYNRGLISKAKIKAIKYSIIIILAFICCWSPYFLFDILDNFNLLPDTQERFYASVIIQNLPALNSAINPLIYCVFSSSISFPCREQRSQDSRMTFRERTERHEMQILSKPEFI

For `Oc1ccc(N=Nc2nccs2)c(O)c1`, the Potency result is “inactive”. On to `COc1cccc(C2c3c(ncn(-c4ccccc4Cl)c3=N)Oc3ccc4ccccc4c32)c1` (stereo unspecified), for which the Potency is 5.52 µM (active). For `COc1ccc(C(=O)N(Cc2ccco2)Cc2cccs2)c(O)c1` the value was “inactive”; for `Cc1oc2c(c1C(=O)NCc1cccnc1)C(=O)c1ccccc1C2=O`, “inactive”. For the compound `Cc1c(P(=S)(c2ccccc2)c2ccccc2)c2ccccc2n1C(=O)Cc1ccccc1`, the Potency result is “inactive”. `COc1cccc(C2c3c(ncn(-c4ccccn4)c3=N)Oc3ccc4ccccc4c32)c1` (stereo unspecified): the Potency is 5.52 µM (active).

As to `COc1ccc(C2c3c(ncn(Cc4ccccc4)c3=N)Oc3ccc4ccccc4c32)cc1OC` (stereo unspecified), the Potency was 1.39 µM (active). As to `COc1ccc(C2c3c(nc(CCc4ccccc4)[nH]c3=O)Oc3ccc4ccccc4c32)cc1OC` (stereo unspecified), the Potency result was “inactive”.

As for `CCOC(=O)c1cnc(-n2nc(C)cc2C)nc1Nc1ccc(C)cc1`, the Potency entry was “inactive”. As for `COc1ccc(C2c3c(ncn(CCCc4ccccc4)c3=N)Oc3ccc4ccccc4c32)cc1OC` (stereo unspecified), the Potency result is “inactive”.

With `O=C1OC(c2ccccc2)(c2ccccc2)N2CCN(C(=O)NCc3ccc(F)cc3)CC12` (stereo unspecified), the Potency was 0.139 µM (active). On to `Cc1cc(C)n(-c2nc(NC(C)C)nc(NC(C)C)n2)n1`, for which the Potency entry is “inactive”. As for `COc1cccc(C2c3c(ncn(-c4ccc(-c5ccccc5)cc4)c3=N)Oc3ccc4ccccc4c32)c1` (stereo unspecified), the Potency entry is “inactive”. With `O=C(NCc1ccc(F)cc1)n1cc(P(=S)(c2ccccc2)c2ccccc2)c2ccccc21`, the Potency result was “inactive”. Turning to `COc1cccc(C2c3c(ncn(-c4ccc(C)cc4)c3=N)Oc3ccc4ccccc4c32)c1` (stereo unspecified), the Potency is 3.48 µM (active). Take `Cn1cc(P(=O)(c2ccccc2)c2ccccc2)c2ccccc21`: the Potency entry is “inactive”. For `COc1cccc(C2c3c(ncn(-c4cccc(OC)c4)c3=N)Oc3ccc4ccccc4c32)c1` (stereo unspecified) the value was 5.52 µM (active); for `CCC(C)n1c(=O)c(C(=O)Nc2ccccc2S(N)(=O)=O)c(O)c2ccccc21` (stereo unspecified), “inactive”.

For `COc1cccc(C2c3c(ncn(Cc4cccs4)c3=N)Oc3ccc4ccccc4c32)c1` (stereo unspecified), the Potency was 3.48 µM (active). On to `CCOC(=O)c1ccc(-n2cnc3c(c2=N)C(c2cccc(OC)c2)c2c(ccc4ccccc24)O3)cc1` (stereo unspecified), for which the Potency was 2.76 µM (active). `COc1ccc(C2c3ccc(OCc4ccccc4)cc3Oc3ncn(CCN4CCOCC4)c(=N)c32)cc1OC` (stereo unspecified): the Potency entry was “inactive”.
